Source: PubChem BioAssay AID2427 (National Center for Advancing Translational Sciences (NCATS), 2010)
Calls of active or inactive are those of the source.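 Rule for the calls: active = melting temperature shift above 3 C; inconclusive = shift above 1 C but not above 3 C; inactive = the rest.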

Target: 15-hydroxyprostaglandin dehydrogenase [NAD(+)] (Homo sapiens) (UniProt P15428)
Test: Thermal Shift Assay for Inhibitors of HPGD (15-Hydroxyprostaglandin Dehydrogenase)
Conditions: Recombinant HPGD thermal shift, SYPRO orange DSF, at 250 µM, stronger effect = higher value
Experimental: Assay Overview: Human 15-Hydroxyprostaglandin dehydrogenase (HPGD) catalyzes the inactivation of prostaglandin E2, and plays a major role in cancer biology by antagonizing the oncogenic potential of cyclooxygenase type 2 (COX2). Studies to assess the stability of human 15-PGDH in presence of compounds was performed as described (Niesen et al., 2007) with variations. References 1. Myung SJ, Rerko RM, Yan M, Platzer P, Guda K, Dotson A, Lawrence E, Dannenberg AJ, Lovgren AK, Luo G, Pretlow TP, Newman RA, Willis J, Dawson D, Markowitz SD. 15-Hydroxyprostaglandin dehydrogenase is an in vivo suppressor of colon tumorigenesis. Proc Natl Acad Sci U S A. 2006 Aug 8;103(32):12098-102. 2. Yan M, Rerko RM, Platzer P, Dawson D, Willis J, Tong M, Lawrence E, Lutterbaugh J, Lu S, Willson JK, Luo G, Hensold J, Tai HH, Wilson K, Markowitz SD. 15-Hydroxyprostaglandin dehydrogenase, a COX-2 oncogene antagonist, is a TGF-beta-induced suppressor of human gastrointestinal cancers. Proc Natl Acad Sci U S A. 2004 Dec 14;101(50):17468-73. 3. Yang L, Amann JM, Kikuchi T, Porta R, Guix M, Gonzalez A, Park KH, Billheimer D, Arteaga CL, Tai HH, Dubois R, Carbone DP, Johnson DH. Inhibition of Epidermal Growth Factor Receptor Signaling Elevates 15-Hydroxyprostaglandin Dehydrogenase in Non-Small-Cell Lung Cancer. Cancer Res. 2007 Jun 15;67(12):5587-5593. 4. Niesen FH, Berglund H, Vedadi M: The use of differential scanning fluorimetry to detect ligand interactions that promote protein stability. Nature protocols 2007; 2:2212-2221 NIH Chemical Genomics Center [NCGC] Structural Genomics Consortium [SGC]
HPGD was diluted to a final assay concentration of 1 uM in 100 mM Tris buffer, pH 8.0, containing 0.01% Tween-20 and 1:1000 SYPRO orange dye. The final assay volume is 10 ul, with or without 200 uM of either NAD+ or NADH. Compounds were added 1:5 from appropriate stock solutions in 10% (v/v) DMSO to comprise either 50 or 250 uM final concentrations. Heat denaturation curves were recorded using a RT-PCR instrument (Mx3005p, Agilent) applying a temperature gradient of 2 degree C/min. Analysis of the data was performed using DSF Analysis vers. 2.5 (ftp://ftp.sgc.ox.ac.uk/pub/biophysics) and Prism 5.0 (GraphPad Software, Inc.)

Chain of 15-hydroxyprostaglandin dehydrogenase [NAD(+)] (Homo sapiens) (P15428 whole entry, looked up): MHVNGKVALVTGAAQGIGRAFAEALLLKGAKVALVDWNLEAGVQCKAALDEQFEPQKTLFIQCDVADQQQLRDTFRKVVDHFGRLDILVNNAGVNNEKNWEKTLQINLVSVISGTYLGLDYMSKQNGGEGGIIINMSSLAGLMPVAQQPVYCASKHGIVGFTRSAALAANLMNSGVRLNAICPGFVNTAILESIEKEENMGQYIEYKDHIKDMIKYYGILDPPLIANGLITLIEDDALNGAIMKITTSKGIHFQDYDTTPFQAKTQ

SMILES | thermal shift (delta Tm)
O=C(c1ccc2c(c1)OCCO2)N1CCCCC1 | 3.5 C (active)
CC1CCCN(C(=O)c2ccc(COc3ccccc3Br)cc2)C1 (centres undefined) | 3.8 C (active)

Same assay, conditions: Recombinant HPGD thermal shift, SYPRO orange DSF, measured here: delta Tm with NADH cofactor, at 250 µM, stronger effect = higher value

SMILES | thermal shift (delta Tm) [C]
O=C(c1ccc2c(c1)OCCO2)N1CCCCC1 | 7.8
CC1CCCN(C(=O)c2ccc(COc3ccccc3Br)cc2)C1 (centres undefined) | 10.6
